Here are results for 4 compounds from PubChem BioAssay (EPA / NIEHS).

The source made the active and inactive calls. How the source made its calls: active means hit-call score of the fitted dose curve at least 0.9, where 1 is the maximum; inactive means score below 0.9.

The nature of the first test: CEETOX_H295R_OHPROG_noMTC: CeeTox H295R High-throughput Steroidogenesis Assay for OH-Progesterone (OHPROG), maximum tolerated concentration (MTC) filtered results only (AID 2283914). Particulars: actives raise or lower the signal. The method, boiled down: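 Medium hormone measured by reverse-phase C18 HPLC with positive electrospray MS/MS after MTBE liquid-liquid extraction. Cells had 48 h forskolin (10 uM) prestimulation, then 48 h chemical dosing. Gain or loss of signal fitted relative to DMSO baseline.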
Take `C=C[Si]1(C)O[Si](C)(C=C)O[Si](C)(C=C)O[Si](C)(C=C)O1` (stereo not given): the AC50 (as a rule, the midpoint of the concentration-response curve, whichever way the signal moves) was 87.1 µM (active).

Turning to `O=C(Nc1ccc2c(O)c(N=Nc3ccc(N=Nc4ccc(S(=O)(=O)O)cc4)cc3)c(S(=O)(=O)O)cc2c1)c1ccccc1`, the compound was called inactive.

In the case of `CC=Cc1ccc(OC)c(OC)c1`, the call was inactive.

As for `COc1ccc(OC)c(N=Nc2c(O)ccc3ccccc23)c1`, the result was inactive.

A further test in a line: CEETOX_H295R_CORTISOL_noMTC: CeeTox H295R High-throughput Steroidogenesis Assay for Cortisol, maximum tolerated concentration (MTC) filtered results only (AID 2283916). The conditions noted are these: actives raise or lower the signal. The gist of the method: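 H295R human adrenal cells prestimulated 48 h with 10 uM forskolin, then exposed 48 h to chemical in 0.1% DMSO; cortisol in medium quantified by HPLC-MS/MS; bidirectional fit vs DMSO baseline, concentrations not MTT-filtered for MTC.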
Regarding `C=C[Si]1(C)O[Si](C)(C=C)O[Si](C)(C=C)O[Si](C)(C=C)O1` (stereo not given), the compound was classed as inactive.

Turning to `CC=Cc1ccc(OC)c(OC)c1`, the compound was classed as inactive.

`COc1ccc(OC)c(N=Nc2c(O)ccc3ccccc23)c1`: the result was inactive.

The nature of a further test: CEETOX_H295R_DOC_noMTC: CeeTox H295R High-throughput Steroidogenesis Assay for DOC, maximum tolerated concentration (MTC) filtered results only (AID 2283918). Particulars: actives raise or lower the signal. The method, boiled down: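 H295R cells prestimulated 48 h with 10 uM forskolin, then exposed 48 h to chemical in 0.1% DMSO. 11-Deoxycorticosterone in medium measured by MTBE extraction and HPLC-MS/MS; bidirectional fit vs DMSO, no MTC filter.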
With `C=C[Si]1(C)O[Si](C)(C=C)O[Si](C)(C=C)O[Si](C)(C=C)O1` (stereo not given), the call was inactive.

Turning to `CC=Cc1ccc(OC)c(OC)c1`, the compound was called inactive.

Turning to `COc1ccc(OC)c(N=Nc2c(O)ccc3ccccc23)c1`, the compound was called inactive.
